This passage reports RUNX1 binding intensity and ETS1 binding intensity results from the supplement of paper PMC10681739.

Assay [1] concerns the target RUNX1 (UniProt Q01196). Kind of assay: RUNX1 binding intensity (PBM fluorescence), RUNX1 alone (arbitrary fluorescence units); higher = stronger binding. The settings on record: RUNX1 concentration 2 nM; ETS1 concentration 0 nM. As to the method:
(§1)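 Cooperative gcPBM on 36-bp genomic probes with neighbouring ETS1 and RUNX1 sites. Recombinant human RUNX1 (2 nM) was incubated alone or with ETS1 (25 nM) and detected with anti-RUNX1 antibody plus Alexa488 secondary. Values are medians over 4 replicate spots; the RUNX1+ETS1 data were normalised to the RUNX1-only data. The probes sit in constant array flanks that are not printed.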

In assay [2] the target is T1, ETS1 (UniProt P14921).
T1 sequence: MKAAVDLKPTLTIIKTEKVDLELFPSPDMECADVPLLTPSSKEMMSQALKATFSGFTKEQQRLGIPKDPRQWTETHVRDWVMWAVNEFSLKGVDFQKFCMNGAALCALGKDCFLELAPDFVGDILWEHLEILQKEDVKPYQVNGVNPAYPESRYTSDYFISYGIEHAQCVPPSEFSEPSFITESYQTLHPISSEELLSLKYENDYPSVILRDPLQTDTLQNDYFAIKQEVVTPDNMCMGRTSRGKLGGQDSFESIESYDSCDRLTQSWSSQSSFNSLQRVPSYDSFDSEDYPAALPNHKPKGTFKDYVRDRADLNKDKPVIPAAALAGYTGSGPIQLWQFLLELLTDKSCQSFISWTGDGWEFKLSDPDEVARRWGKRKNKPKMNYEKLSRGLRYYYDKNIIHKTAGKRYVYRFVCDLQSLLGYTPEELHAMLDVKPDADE
Kind of assay: ETS1 binding intensity (PBM fluorescence) in presence of RUNX1, normalised to ETS1-only experiment (arbitrary fluorescence units); higher = stronger binding. The settings on record: ETS1 concentration 1 nM; RUNX1 concentration 25 nM.

Assay [3] deals with RUNX1 (UniProt Q01196). The assay can be described thus: RUNX1 binding intensity (PBM fluorescence) in presence of ETS1, normalised to RUNX1-only experiment (arbitrary fluorescence units); higher = stronger binding. The following applies: RUNX1 concentration 2 nM; ETS1 concentration 25 nM. The protocol: as §1
Assay [4] addresses T1, ETS1. Kind of assay: ETS1 binding intensity (PBM fluorescence), ETS1 alone (arbitrary fluorescence units); higher = stronger binding. The following applies: ETS1 concentration 1 nM; RUNX1 concentration 0 nM.
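For RUNX1 binding intensity (PBM fluorescence) in presence of ETS1, normalised to RUNX1-only experiment in this document: Full-length recombinant human ETS1 or RUNX1 bound to double-stranded 36-bp genomic probes on microarrays, detected by protein-specific primary antibody and Alexa488 secondary, spot fluorescence as median of four replicate spots.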
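For RUNX1 binding intensity (PBM fluorescence), RUNX1 alone in this document: Full-length recombinant human RUNX1 bound to double-stranded 36-bp genomic probes on a high-density microarray, scored as Alexa488 fluorescence per spot via anti-RUNX1 antibody, median of four replicate spots.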

Chain of RUNX1 (Q01196 whole entry): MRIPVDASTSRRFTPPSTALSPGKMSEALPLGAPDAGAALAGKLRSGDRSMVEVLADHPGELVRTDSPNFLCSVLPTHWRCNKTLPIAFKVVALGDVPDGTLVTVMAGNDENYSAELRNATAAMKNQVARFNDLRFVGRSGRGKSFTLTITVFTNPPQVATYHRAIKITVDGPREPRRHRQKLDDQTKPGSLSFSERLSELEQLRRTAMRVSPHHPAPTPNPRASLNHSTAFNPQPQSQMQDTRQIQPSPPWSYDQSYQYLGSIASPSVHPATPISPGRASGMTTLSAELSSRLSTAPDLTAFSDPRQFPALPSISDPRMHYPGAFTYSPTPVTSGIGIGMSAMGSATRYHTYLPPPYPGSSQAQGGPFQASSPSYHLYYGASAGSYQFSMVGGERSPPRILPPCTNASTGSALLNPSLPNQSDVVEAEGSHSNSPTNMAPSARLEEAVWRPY

As to GACGGCCCCAGCGGAAGTGGTTGCCTTGGTTTGCGC, the RUNX1 binding intensity with RUNX1 [1] turned out to be 734; with RUNX1 [3] it was 2190. For the same sequence, the ETS1 binding intensity in the assay with ETS1 [2] worked out at 10300.
For AAATGTGGCCGGATGCTCTGTGGGCGGGCGGCAGCT, the ETS1 binding intensity with ETS1 [2] came out at 3770. In addition, the RUNX1 binding intensity with RUNX1 [3] amounted to 1300.
For GGGGCAGCTTCCGGCAGGAGAGCCCGCATTCCCGGC, the values for the RUNX1 binding intensity in the assay with RUNX1 [1] and in the assay with RUNX1 [3] were 1460 and 2470, respectively. Further, the ETS1 binding intensity with ETS1 [2] was found to be 771.
On the same counts, the results for TATTCAGGCTTCCGGGTGATGTTTGTGGCCACCCGG are 671, 1510 and 5020.
On the same counts, the results for ATTAGAGGTAGAGGAAATACCACATGCAAAGGTTTG are 785, 863 and 1090.
TCAGGAAGTGGTGTGACCAGCATGTGAACCGCGGCA gave an ETS1 binding intensity with ETS1 [4] of 681.
The same measure, in the same setting: the value for GCGCAAGGCGCTTCCTCCCCCGCAGCGCGAGCCCCA was 477; that for CTGACAGCTTCCGCACAAAGCGCGGTCTATTTCTCC was 405.
Still for that read-out and setting: the value for GCTGCAGCAGGCGGGAAGTCTGCGGTTCGCGGGCTC was 622; that for TCTAAATCACTTCCTGTTACAGAAACCACAGGCCTG was 4300; that for GGTACCAAGGGCAGAGGATGTGGTGAGGTGTGGAGG was 940.
With AGGCAGCACAGGAAGTTATAACCACATGTACACTTG, the RUNX1 binding intensity in the assay with RUNX1 [1] is 781; with RUNX1 [3] it was 1960. Further, in the assay with ETS1 [2], the ETS1 binding intensity was 11900.
In the same order, the values of AACACCTCACACTTCCTGCCCACAAGATAAGAGCCT are 1660, 3120 and 1910.
Sequence CCTCCTGGGAACTTCCTGCGGGGGCCGAAGCTGAAG had an ETS1 binding intensity with ETS1 [4] of 640.
For the sequence AGTTGGTTCCTTCCGGTGGGTTTGTGGGCTTGGGGT, the RUNX1 binding intensity with RUNX1 [1] turned out to be 763; in the assay with RUNX1 [3] it was 1880. Further, the ETS1 binding intensity with ETS1 [2] stood at 2230.
As for GAGGAAAAAGGAAACAGAAACTCCGCAACTTGCGCC, in the assay with ETS1 [4], the ETS1 binding intensity was 503.
In the assay with ETS1 [4], GCTATCCCCGCCCCTTCCTGTGGGCTGGCGCCCGAT registered an ETS1 binding intensity of 482.
With CCCTTCCGCGTGGGTTGCACCTGCTAACCACAGAGC, the RUNX1 binding intensity was found to be 1090 with RUNX1 [1] and 1600 with RUNX1 [3]. Besides, the ETS1 binding intensity in the assay with ETS1 [2] was 866.
Regarding TCAGAACCAGGAAACTGAAGGCGGTTACTCCACATA, in the assay with ETS1 [2], the ETS1 binding intensity amounted to 663. Further, in the assay with RUNX1 [3], the RUNX1 binding intensity was determined as 875.
On the same counts, the results for CTACCGGAAATGCAGCACCACGTAAAATGCGGTCGG are 15800 and 2050.
ACCTTCCTTCCTGCCTCCCTTGTGGCTCCAGTCCAC gave an ETS1 binding intensity in the assay with ETS1 [4] of 552.
As to GAAAGACAGGATGTGGGATAGATCTCAACCACCTTT, the RUNX1 binding intensity stood at 817 with RUNX1 [1] and 4740 with RUNX1 [3]. Further, the ETS1 binding intensity with ETS1 [2] was found to be 4970.
In the same order, the values of TGTCCACCTCTACGGAAGTGCGCCGCAGTCCGCCAG are 792, 908 and 2370.
In the case of CCCAAGCTACGGAAGTTAAACCTCAAACATGAAATC, the ETS1 binding intensity with ETS1 [2] came out at 1420. In addition, the RUNX1 binding intensity with RUNX1 [3] turned out to be 1410.
In the assay with ETS1 [4], TAAATACCTCACAGGAAATTTGAGGTTGGATGAGAT showed an ETS1 binding intensity of 2010.
In the case of AGCACTTCCGTTTGGGCAGGGCTGCGGGCCGGAGGG, the ETS1 binding intensity with ETS1 [2] was found to be 831. For the same sequence, the RUNX1 binding intensity with RUNX1 [3] was determined as 2130.
In the case of TGTCGGGCGGATGTGTACCGGCGGTAATATAGTAAG, the results for the RUNX1 binding intensity with RUNX1 [1] and with RUNX1 [3] were 753 and 1220, respectively. Also, in the assay with ETS1 [2], the ETS1 binding intensity was 2270.
On the same counts, the results for TCCTCCGTTTCCGTAGTTCCGAGTTGCGGTTTCTCC are 12000, 15200 and 3790.
Turning to GGGCAGGCCGGATGTGGGAGACCACAAAGCCCAAGG, the RUNX1 binding intensity in the assay with RUNX1 [1] came to 820; with RUNX1 [3], 9010. Further, the ETS1 binding intensity in the assay with ETS1 [2] turned out to be 27500.
On the same counts, the results for GAAGCAGACAGGAAGTGGGTCTGAGCGGTGGAGGGA are 690, 1910 and 8610.
On the same counts, the results for CCGCTTCCTTAGAGGTTAAGTGGTGGTGGTTCAGTT are 856, 1230 and 391.
With GCAGCTGCAAACAGGAAACCACAGCAGCGTAGCGGA, the RUNX1 binding intensity in the assay with RUNX1 [1] turned out to be 962; in the assay with RUNX1 [3], 1710. For the same sequence, the ETS1 binding intensity in the assay with ETS1 [2] stood at 8470.
The sequence CTGCGCTTCCGCTTCACCCGGAGTACAGCGGTCCTG had an ETS1 binding intensity with ETS1 [4] of 842.
On the same count and under the same terms, for GTCCCCCTTCCGGCTGCAGGTTGAGGTTTGGAACCT the value was 511.
For ATCCCACTATAGGAAGCTTCTCTGTGGTTTTGAGCC, the ETS1 binding intensity with ETS1 [4] was 369. The sequence further returned an RUNX1 binding intensity with RUNX1 [1] of 1370.
Turning to AAGACAACATCCTGCCGGCACAGCCTGCGGGTTACT, the ETS1 binding intensity with ETS1 [4] came to 576; with ETS1 [2], 1480. Further, in the assay with RUNX1 [1], the RUNX1 binding intensity amounted to 720.
For TGCGAGGTTGCCAGGAAACCGCGAAGCCGAGGTCCC, the ETS1 binding intensity in the assay with ETS1 [4] came to 808. Also, the RUNX1 binding intensity with RUNX1 [1] was found to be 1120.
Consider TGTATGAAAAAAACAGGAAACCACAGAGAACTGAGG, for which the ETS1 binding intensity in the assay with ETS1 [4] is 2210. Moreover, the RUNX1 binding intensity in the assay with RUNX1 [1] was found to be 1060.
On the same counts, the results for TCCTAAAGCAGGAAATAGTGAGGCTACCGCAGTGTC are 4180 and 713.
With GTCAGGGGAACAGGATGTGGGTGGGAGCCAGCCCCA, the ETS1 binding intensity was found to be 4250 with ETS1 [4] and 5560 with ETS1 [2]. In the assay with RUNX1 [1], this sequence yielded an RUNX1 binding intensity of 729.
On the same counts, the results for CTGTCCCTAGCAGGATGTGGTTTGCACATTGCTGCT are 3220, 12500 and 962.
In the assay with ETS1 [4], GTAGGGAAGACGGGATGTGGGTTTTCAGCCGTGGCC had an ETS1 binding intensity of 1220. The RUNX1 binding intensity in the assay with RUNX1 [1] amounted to 730.
On the same counts, the results for TCCAGGCATTTCCCCCATGTTGGCTCACCGCACTAT are 416 and 1260.
With AGGCTTCCGGCCACGCCCCCTTCCCGCGGTTGCTAG, the ETS1 binding intensity in the assay with ETS1 [4] amounted to 704; with ETS1 [2], 1140. For the same sequence, the RUNX1 binding intensity with RUNX1 [1] was 748.
Regarding AGAATCGCATCAGGATGTGGTGAGGGAGCACATTTG, in the assay with ETS1 [4], the ETS1 binding intensity was determined as 948. In the assay with RUNX1 [1], this sequence had an RUNX1 binding intensity of 713.
GATACAGTGCTCAGGAAACCACATGAAACCAGAGTA: the results for the ETS1 binding intensity with ETS1 [4] and in the assay with ETS1 [2] were 451 and 948, respectively. In the assay with RUNX1 [1], the RUNX1 binding intensity came to 924.
In the assay with ETS1 [4], CCCGGCCACTTCCGCCTATTGCGGGCGTCGGCTAGG had an ETS1 binding intensity of 1440. This sequence displayed an RUNX1 binding intensity in the assay with RUNX1 [1] of 745.
